This note sets out measurements from article PMC7819943, “Rice protein-binding microarrays: a tool to detect cis-acting elements near promoter regions in rice”.

Whole data set: some 35,000 sequences, median “fluorescence intensity (a.u.)” near 10,000, cut for the highest 2% near 52,000. The sample holds the highest values, similar sequences and a random draw of the others, so the mix is not that of the screen.

This test deals with T1, OsWOX13 (Oryza sativa, UniProt Q5QMM3 1-267).
T1 sequence: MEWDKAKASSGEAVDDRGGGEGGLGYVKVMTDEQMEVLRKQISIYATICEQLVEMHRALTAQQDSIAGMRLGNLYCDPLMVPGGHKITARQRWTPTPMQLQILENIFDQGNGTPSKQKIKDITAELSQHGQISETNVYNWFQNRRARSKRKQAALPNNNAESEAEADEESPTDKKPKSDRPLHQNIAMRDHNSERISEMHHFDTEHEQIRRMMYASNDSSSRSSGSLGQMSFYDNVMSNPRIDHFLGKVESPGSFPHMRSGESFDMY
Briefly: protein-binding microarray (RPBM); PBS, 2% BSA, 51.3 ng/ul salmon testes DNA, 50 uM zinc acetate, 200 nM TF, 25 C, 1 h; high values mean tight binding. Particulars: protein: recombinant; tags: N-terminal polyhistidine and DsRed monomer fusion (pET32a); label: CyDye5-dUTP incorporated in the synthesized complementary strand; 3' TTTTT single-stranded linker to array surface; dsDNA, one strand shown. Summed up:
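Ni–NTA purification followed expression in E. coli BL21-CodonPlus of transcription factors fused N-terminally to a polyhistidine tag and DsRed. At 200 nM in PBS with 2% BSA, salmon testes DNA and 50 µM zinc acetate, the protein was incubated for 1 h at 25 °C with a custom Agilent array that had been primer-extended with Cy5-dUTP and blocked with 2% BSA. After washing, the array was read on an Axon 4000B scanner. The binding signal is per-feature fluorescence intensity in arbitrary units.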
For the sequence “ATTGATTGAGAAAATAATGTTGGTGAATAAATTGTTATATCGGAGTCACCTAGTGCAG”, the binding signal was 40700 fluorescence intensity (a.u.).

As for “CCCGATTGACAAGCTGACTCAGCATGGAGGGACCCACATGCGGAGTCACCTAGTGCAG”, the binding signal was 37700 fluorescence intensity (a.u.).

For “GCACAATCATGCTACTAATTACCCTTTTCAACCTATAAATCGGAGTCACCTAGTGCAG”, the binding signal was 11200 fluorescence intensity (a.u.).

Turning to “GAGCAATTAGGCTTAAAAGATTCGTCTCGCAAATTAGTCGCGGAGTCACCTAGTGCAG”, the binding signal was 3540 fluorescence intensity (a.u.).

With “TCTAAATGATTGTTATTTTCTTTCCTATTGTAAAGTTCAACGGAGTCACCTAGTGCAG”, the binding signal was 18900 fluorescence intensity (a.u.).

As for “GTCAAATTTATGGCATTGATAGAGTTTTAGTAGGGGTGTTCGGAGTCACCTAGTGCAG”, the binding signal is 21000 fluorescence intensity (a.u.).

For the sequence “GACATATTGTCACCGGTTTTGATTAGTTGTGGATATCTGGCGGAGTCACCTAGTGCAG”, the binding signal was 6960 fluorescence intensity (a.u.).

For “ATTCCTAAAATTATATGAATTTATGAGAAATTACGTAATGCGGAGTCACCTAGTGCAG”, the binding signal was 4300 fluorescence intensity (a.u.).

Regarding “TTTCTAATTTCTTTCAGCATCGTATTAATGTCGATATTAACGGAGTCACCTAGTGCAG”, the binding signal is 3250 fluorescence intensity (a.u.).

For the sequence “TGTATGCGATTTGATTAAACTTTTAAAATGTTGATTATTACGGAGTCACCTAGTGCAG”, the binding signal is 4680 fluorescence intensity (a.u.).

As for “AGTGATGGCATTGACTGACTTGGGGAAGGAAACAATCGAGCGGAGTCACCTAGTGCAG”, the binding signal was 16000 fluorescence intensity (a.u.).

Regarding “CAATGCTTGCTTGATTGGGAGCGCGTCGTCGAGGGCGTCGCGGAGTCACCTAGTGCAG”, the binding signal was 14400 fluorescence intensity (a.u.).

As to “TACAATTGATTATGTAAAGTTTGTGTCTTGTACTAGAGGGCGGAGTCACCTAGTGCAG”, the binding signal was 43900 fluorescence intensity (a.u.).

For the sequence “CTGCCTGTAAATTTCTGTGATTTGATGTTTGCCTCTGTTGCGGAGTCACCTAGTGCAG”, the binding signal is 11300 fluorescence intensity (a.u.).

“CTAATTAATTTGTTCCCTTAATTGGCACTTTGAATCTAAGCGGAGTCACCTAGTGCAG”: the binding signal is 58300 fluorescence intensity (a.u.).

Regarding “TTGATTGCCTCAGGTGGTCCGGACACCGTCTCAACATCCACGGAGTCACCTAGTGCAG”, the binding signal is 17700 fluorescence intensity (a.u.).

With “AAAATTATATAATTATAATTTATTTTATTGCAACTTGATTCGGAGTCACCTAGTGCAG”, the binding signal is 27000 fluorescence intensity (a.u.).

For “ATGATTAATTATTATTTTAGTGATATGCGATATACTCGTGCGGAGTCACCTAGTGCAG”, the binding signal was 65000 fluorescence intensity (a.u.).

Turning to “TAAGCCTAATTAATTTGTCATTAGCAAATGTTTACTATAGCGGAGTCACCTAGTGCAG”, the binding signal is 30300 fluorescence intensity (a.u.).

“AATTGATTAAGATGATGATGAAAGATAATACAGCTCGATCCGGAGTCACCTAGTGCAG”: the binding signal was 27100 fluorescence intensity (a.u.).

Turning to “TAGATGATTATTATGATAGGATTGATTTGTTTAGAGTCTTCGGAGTCACCTAGTGCAG”, the binding signal is 46100 fluorescence intensity (a.u.).

“AGAATATGATTTTAAAATTAATTTTAGGGGAGGGTTTTACCGGAGTCACCTAGTGCAG”: the binding signal was 26000 fluorescence intensity (a.u.).

With “AAAATTGAAATTTTCAACATTAAATTTGGATTAGATTTTGCGGAGTCACCTAGTGCAG”, the binding signal was 19200 fluorescence intensity (a.u.).

Turning to “ATATTTTAAATAGTACTAAATTATTCTATAAATTTGGTCACGGAGTCACCTAGTGCAG”, the binding signal was 4350 fluorescence intensity (a.u.).

In the case of “ATTTTGATTAAATGGTGATCAGCCAAAGCATTTGCCATCCCGGAGTCACCTAGTGCAG”, the binding signal was 39300 fluorescence intensity (a.u.).

With “AGACAATTCAATAATTAATCTACACTTTCCTTCCGCACCTCGGAGTCACCTAGTGCAG”, the binding signal was 5880 fluorescence intensity (a.u.).

Regarding “TACTAATTTAGAGTATTAAACATAAACTAATAATAAAAGTCGGAGTCACCTAGTGCAG”, the binding signal was 9830 fluorescence intensity (a.u.).

As for “TATGAATTGACTATTATATTGGCTATGGATGATTTGTAGTCGGAGTCACCTAGTGCAG”, the binding signal was 30100 fluorescence intensity (a.u.).

Take “TCTGGTCGTAAATTGACAACCAACCTTAAGAAAATCCAGGCGGAGTCACCTAGTGCAG”: the binding signal is 21300 fluorescence intensity (a.u.).

Take “CTGGACTGTCAAATCAAGGAGGATTGCGTACTAATCATGTCGGAGTCACCTAGTGCAG”: the binding signal was 9940 fluorescence intensity (a.u.).

Turning to “ACTTTCTGTCAATTAGCCATTAGGTCAGTAGCCCAAAGTCCGGAGTCACCTAGTGCAG”, the binding signal is 24300 fluorescence intensity (a.u.).

As for “AATAGATAGATTGATACCACCACTTAACTATACTAATGCTCGGAGTCACCTAGTGCAG”, the binding signal is 63700 fluorescence intensity (a.u.).

Turning to “ACATCATTGACATAATATGATTTAACAACAAACAATTTAGCGGAGTCACCTAGTGCAG”, the binding signal is 34800 fluorescence intensity (a.u.).

In the case of “AATAACTAATTGCATAGATTGTGACTAATTTGCGATGCGACGGAGTCACCTAGTGCAG”, the binding signal was 55200 fluorescence intensity (a.u.).

For “TTAAATGATAGAAATACAATTATTACGGAATAGAATGTAGCGGAGTCACCTAGTGCAG”, the binding signal is 29100 fluorescence intensity (a.u.).

Consider “GCTGATTGATTCATTCTGATCTGAACATATAGACAACCATCGGAGTCACCTAGTGCAG”, for which the binding signal is 54700 fluorescence intensity (a.u.).

“TTGATTGATCTTTGGTTGGATGGATGCTTGATGATGTGCTCGGAGTCACCTAGTGCAG”: the binding signal was 31900 fluorescence intensity (a.u.).

“GATTGATTTGATTGATTGCTTGATTGGTTAATTGGTTGATCGGAGTCACCTAGTGCAG”: the binding signal was 51600 fluorescence intensity (a.u.).

With “GTTTGATTGGAGCAATGTCTCAATGGGTGAGAAGATGAGGCGGAGTCACCTAGTGCAG”, the binding signal is 54300 fluorescence intensity (a.u.).

Consider “ACGAATCTATTGAGCCTAATTAATTCATAATTAGTCTATGCGGAGTCACCTAGTGCAG”, for which the binding signal was 14600 fluorescence intensity (a.u.).

Consider “ATTAATCCATAATTAGCAAATGTTTACTGTAGCATCACATCGGAGTCACCTAGTGCAG”, for which the binding signal is 13800 fluorescence intensity (a.u.).

As to “TATTTTAGATTGATATACAATCTTTTGTGGTGTTAGCACTCGGAGTCACCTAGTGCAG”, the binding signal is 52900 fluorescence intensity (a.u.).
